The structures appear in SMILES notation. About 1,700 (3.3%) of roughly 52,000 compounds were called active. The sample holds actives, similar compounds and a random draw of the others, so the mix is not that of the screen. Unmarked numbers belong to inactive results. Rule as the data show it: active = survival mostly below about 52% (no sharp cut-off); inactive = mostly above about 56%.

The assay relates to Wild type. Briefly: growth inhibition of S. aureus wild type versus tarO mutant, primary screen, teichoic acid synthesis inhibitors, RN4220, OD600 (AID 463173). Particulars: S. aureus RN4220 wild type/DeltatarO growth, OD600, 18 h, hits give low values, screened at 18.75 µg/mL (by protocol).
Regarding `COc1ccc(OCCn2c(C(C)Oc3ccccc3)nc3ccccc32)cc1` (centres undefined), the survival is 72%.
In the case of `Cn1cc(CN(C(=O)Nc2ccccc2)C2CCCCC2)c2ccccc21`, the survival is -1% (active).
Take `O=S(=O)(NCCc1csc2nc(-c3ccccc3)nn12)c1cccs1`: the survival was 81%.
For `CCOc1ccc(NC(=O)c2ccc(F)c(S(=O)(=O)N(CC)Cc3ccccc3)c2)cc1`, the survival is 77%.
As to `Cc1ccc(CCNC(=O)Cn2ncc3c([nH]c4ccccc43)c2=O)cc1`, the survival was 66%.
Then `CC(C)(C)C(=O)NCCc1nc2ccccc2n1CCCCOc1ccc(Cl)cc1`, with 28%; and `CCC(C)NC(=O)c1c(C)oc2nc(C)nc(N3CCOCC3)c12` (centres undefined), with 88%.
In the case of `Cc1nc(SCc2ccc(Cl)cc2)c(C#N)c(C)c1Cl` it was 32%; in that of `COc1ccc(OC)c(CNc2nc3ccc(C)cc3n3nnnc23)c1`, 85%; in that of `Clc1ccc(N2CCN(c3ncnc4c3nc3n4CCCC3)CC2)cc1`, 73%.
Take `Cc1ccc(CCNC(=O)c2cc3c(=O)oc4ccccc4c3s2)cc1`: the survival was 73%.
With `CN(C)CCCN(C(=O)c1ccc(Br)s1)c1nc2ccc(F)cc2s1`, the survival was -6% (active).
With `COc1ccc(NC(=O)C(C)N2Cc3ccccc3C2=O)cc1OC` (centres undefined), the survival was 75%.
As for `Cc1nonc1C(=O)NCC(=O)O`, the survival is 91%.
Regarding `COc1ccc(Cc2nnc(C(=O)NCCCN3CCN(c4ccccc4F)CC3)o2)cc1OC`, the survival is 87%.
As to `CCc1ccc(C(=O)CC2(O)C(=O)N(C(C)C)c3ccccc32)cc1` (centres undefined), the survival is 111%.
Then `CCOC(=O)c1cnc2c(ccc3ccccc32)c1Nc1ccc(OCC)cc1`, with -2% (active); and `CCOc1ccccc1NC(=O)c1c(NC(=O)COc2ccc(Cl)cc2)sc2c1CCCCC2`, with 75%.
Then `CCOC(=O)c1cccnc1SCC(=O)N(CC)c1cccc(C)c1`, with 70%.
For the compound `Nc1cc(=O)[nH]c2n[nH]c(=S)n12`, the survival was 111%.
Consider `CC(C)C(=O)N1CCN(c2ccc(NC(=O)c3ccccc3)cc2)CC1`, for which the survival is 95%.
Turning to `COc1ccc(NC(=O)c2oc3ccccc3c2NC(=O)c2cc(C)cc(C)c2)c(OC)c1`, the survival is 79%.
Consider `CCN(C(=O)c1cc2c(s1)-c1c(C)cccc1OC2)c1cc(C)ccc1C`, for which the survival was 11% (active).
As to `CCCCN1C(=O)C(O)(c2c(C)[nH]c3ccccc23)c2cc(Br)ccc21` (centres undefined), the survival is 36%.
With `Cc1ccc(CSc2nc3ccncc3n2Cc2nc(-c3ccc(Cl)cc3)oc2C)cc1`, the survival is 68%.
Consider `COC(=O)c1ccccc1NC(=O)c1cnc2c(-c3cccc(C)c3)c(C)nn2c1C`, for which the survival was 133%.
In the case of `O=C(CC12CC3CC(CC(C3)C1)C2)N1CCCOC1`, the survival is 114%.
`O=C(NCC12CC3CC(CC(C3)C1)C2)c1cc2nc(-c3ccccc3)cc(C(F)(F)F)n2n1`: the survival was -12% (active).
As to `Cc1ccc(OCCn2c(CNc3cccc(C)c3)nc3ccccc32)cc1`, the survival was -21% (active).
Consider `Cn1c(=O)c2c(-c3ccccc3)n3c(c2n(C)c1=O)C(c1ccc([N+](=O)[O-])cc1)Nc1ccccc1-3` (centres undefined), for which the survival is 21%.
Then `Cc1ccc(-c2nc(-c3cc4cccc(OCc5cccc(C)c5)c4oc3=O)no2)cc1`, with 71%.
For `CC(C)CC(=O)Nc1ccc(C(=O)OCc2cc(=O)n3nc(C(C)C)sc3n2)cc1`, the survival is 138%.
With `O=C(Nc1ccc(N2CCC(N3CCCCC3)CC2)c(C(=O)O)c1)c1ccc(Br)cc1`, the survival is 75%.
With `CCc1ccc(C2c3c(-c4cc(C)ccc4O)n[nH]c3C(=O)N2CCO)cc1` (centres undefined), the survival was 78%.
Regarding `CCN(c1ccccc1C)S(=O)(=O)c1nnc(NC(=O)c2ccc(OC)c(OC)c2)s1`, the survival is 42%.
As for `Cc1ccc(NS(=O)(=O)c2ccc3[nH]c4c(c3c2)CCCCCC4)cc1`, the survival is 71%.
With `CCOc1ccc(CCNC(=O)Cn2nc(C)c3c(C)n(-c4ccccc4)nc3c2=O)cc1OCC`, the survival was 19%.
For `COC(=O)CSc1nc(N)c(C#N)c(-c2ccccc2)c1C#N`, the survival was 112%.
Take `COc1cccc(NS(=O)(=O)c2ccc3[nH]cc(C(=O)NC4CCCCC4)c(=O)c3c2)c1`: the survival was 50%.
Consider `CN(C(=O)Nc1cn(C)c(=O)c2ccccc12)c1ccccc1`, for which the survival was -6% (active).
As for `Cc1ccc(-c2nnc(NC3CCCC3)s2)cc1`, the survival is 126%.
Turning to `COc1cccc(CNC(=O)c2ccc3nc(-c4ccccc4)c(-c4ccccc4)nc3c2)c1OC`, the survival is 71%.
With `CC(=O)N1CCc2cc(S(=O)(=O)NC(Cc3ccccc3)C(=O)Nc3ccc(Cl)cc3)ccc21` (centres undefined), the survival is 89%.
For the compound `Cc1ccc(-n2c(=O)c3cccnc3n2CC(=O)Nc2ccc(C)cc2Cl)cc1`, the survival is 113%.
In the case of `Cc1ccc(S(=O)(=O)N2CCC(C(=O)NCc3ccccc3Cl)CC2)cc1` it was 64%.
Take `CCOC(=O)c1cnn(Cc2ccccc2)c1N`: the survival was 104%.
For `CCOc1ccccc1N1CC(c2nc3ccccc3n2CCCOc2ccccc2OC)CC1=O` (centres undefined), the survival is 79%.
`COc1cccc(CNC(=O)Cn2c(SCC(=O)Nc3ccc(C)c(C)c3)nc3ccccc32)c1`: the survival is 76%.
Take `COc1ccc(CNc2nc(-c3ccc(OC)c(OC)c3)cc(C(F)(F)F)n2)cc1`: the survival was 27%.
Take `O=C(Nc1ccc(F)cc1F)c1cccc2c1C(=O)N(C1CCCCC1)C2`: the survival was 94%.
With `O=C(O)CN1C(=O)/C(=N\N2C(=O)CSC2=S)c2ccccc21`, the survival is 90%.
With `Cc1ccc(C)c(CSc2c(C(C)C)cnc3c2c(=O)n(C)c(=O)n3C)c1`, the survival is 126%.
Consider `Cc1cccn2c(=O)c(C(=O)NCCc3ccc(Cl)cc3)cnc12`, for which the survival is 77%.
Regarding `COC(=O)c1cc2oc(C)cc2n1Cc1c(C)cc(C)cc1C`, the survival is 33%.
Then `Cc1cc(Cl)ccc1NC(=O)CCCn1nc(C)c2c(C)n(-c3ccccc3)nc2c1=O`, with 118%; and `COc1ccc(-c2nc3cc(C(C)C)ccc3o2)cc1NC(=O)c1ccc(C)c(Cl)c1`, with 5% (active); and `COc1ccc(NC(c2nnc(-c3ccccc3)o2)c2ccccc2F)cc1Cl` (centres undefined), with 65%.
In the case of `CCN1CCC(N(Cc2cccc(OC)c2)C(=O)Nc2cccc(C(F)(F)F)c2)CC1` it was 66%; in that of `c1ccc(-c2cc3ccsc3s2)cc1`, 111%.
Turning to `Cc1ccc(NC(=O)CSc2nc3ccccc3n2CC(=O)N2CCC(C)CC2)cc1C`, the survival was -1% (active).
`CN(C)CCNC(=O)c1ccc(-n2c(-c3ccccc3)cc3c2CCCC3)cc1`: the survival is 29%.
Regarding `Cc1ccc(-n2cc(-c3ccccc3)c3c(N4CCCCC4)ncnc32)cc1`, the survival was 80%.
In the case of `CCOC(=O)c1cnc2c(C)cc(C)cc2c1Nc1cccc(C(=O)O)c1` it was 23% (active); in that of `Cc1oc(-c2cccc(Cl)c2)nc1CN1CCC(C(=O)NCCc2ccc(Cl)cc2)CC1`, 88%.
For the compound `CCOC(=O)c1cc2oc(C)cc2n1CC(=O)NC1CC1`, the survival was 94%.
Turning to `Cc1ccc(C(=O)NC(C)C)cc1C`, the survival was 110%.
In the case of `Cc1ccc(C(C)C)c(OCC(O)CN2CCN(c3ccccc3F)CC2)c1` (centres undefined) it was -3% (active); in that of `CCCCNC(=O)c1ccc(-c2nc(CS(=O)(=O)c3ccc(C)cc3)c(C)o2)cc1`, 83%.
Then `Cc1c(Cl)cccc1-c1ccc(C(=O)Nc2ccc(F)cc2)o1`, with -1% (active); and `CCOc1ccccc1CNC(=O)CCn1ccc2cc(S(=O)(=O)N3CCC(C)CC3)ccc21`, with 69%; and `COCCCNC(=O)c1ccc2c(c1)nc(C)n2-c1cccc(C)c1`, with 69%.
Then `Cc1ccc(N2CCN(C(=O)c3cn(C)c4ccc(S(=O)(=O)N5CCC(C)CC5)cc4c3=O)CC2C)cc1` (centres undefined), with 126%.
In the case of `CCOC(=O)c1ccc(NC(=O)c2c(NCc3cc(OC)c(OC)cc3OC)sc3c2CCCC3)cc1`, the survival is 85%.
Regarding `CCC(=O)N1CCc2cc(S(=O)(=O)NC(Cc3ccccc3)C(=O)NCc3ccc(F)cc3)ccc21` (centres undefined), the survival was 83%.
In the case of `Cc1ccccc1NC(=O)c1ccccc1NC(=O)c1ccccc1F` it was 89%; in that of `CCC1CCCCN1CCCNC(=O)CN1C(=O)c2cccnc2Oc2ccc(Cl)cc21` (centres undefined), 65%.
Take `Cc1ccc(C)c(NC(=O)CCOc2ccccc2)c1`: the survival is 94%.
`Cc1cc(C)c(NC(=O)Cn2c(=O)n(Cc3ccc(C(=O)NCc4ccc5c(c4)OCO5)cc3)c(=O)c3ccccc32)c(C)c1`: the survival is 83%.
For `COc1ccc2c(c1)c1c(c(=O)n(Cc3ccccc3)c(=O)n1CC(=O)NCc1ccc(C)cc1)n2C`, the survival was 82%.
With `CCOC(=O)c1ccc(NC(=O)C2CCCN(c3ccc(Sc4ccc(C)cc4)nn3)C2)cc1` (centres undefined), the survival was 80%.
For `Cc1ccc(C)c(CNC(=O)C2CCN(c3nc4ccccc4nc3C(F)(F)F)CC2)c1`, the survival is 88%.
In the case of `CCN(C(=O)c1ccc2c(c1)N(Cc1cccc(Cl)c1)C(=O)c1ccccc1S2=O)c1ccccc1` (centres undefined) it was 0% (active); in that of `COc1ccc(C(=O)NCCn2cc(SCC(=O)Nc3ccccc3)c3ccccc32)cc1OC`, 65%.
In the case of `CC1CCN(C(=O)CSc2c3c(nc4cc(Cl)ccc24)CCCC3)CC1`, the survival is 10% (active).
Then `CCCN1C(C(=O)c2ccccc2)=C(OC(=O)COc2ccc(C)cc2)c2ccccc2S1(=O)=O`, with 25%.
For the compound `CCc1ccccc1N1CC(c2nc3ccccc3n2CCOc2ccc(Cl)c(C)c2)CC1=O` (centres undefined), the survival is 2% (active).
For the compound `COc1ccc(Nc2cc(C(=O)NCCCN(C)C3CCCCC3)c3ccccc3n2)cc1`, the survival is 99%.
Take `Cc1oc2ncn(CC(C)C)c(=O)c2c1C(=O)N1CCN(c2ccc(F)cc2)CC1`: the survival is 57%.
Then `COc1ccc(-c2c[n+](=O)c3c(n2[O-])CCC3)cc1`, with 103%.
In the case of `CCOC(=O)c1ccccc1NC(=O)Cn1c(=O)n(Cc2ccccc2)c(=O)c2c(C)c(C)sc21` it was 90%; in that of `Cc1ccc(Cl)cc1-n1ncc2c(N3CCN(Cc4ccccc4)CC3)ncnc21`, 120%.
As for `Cc1ccc(O)c(-c2n[nH]c3c2C(c2ccccc2F)N(Cc2ccco2)C3=O)c1` (centres undefined), the survival was 11% (active).
For the compound `COc1ccccc1NC(=O)c1cc2c(C)nn(-c3ccccc3)c2s1`, the survival was 1% (active).
Then `Cc1ccc(-c2cnc(NC(=O)CCC(=O)N3CCCCC3)n2C)cc1`, with 110%.

The record behind these values is PubChem BioAssay AID463173 (ICCB-Longwood Screening Facility, Harvard Medical School, 2010).
